# The entries come from a sample that favours hits as a whole.
# Cycloheximide cs: counter-screen for Shiga toxin inhibitors: cycloheximide protein synthesis inhibition. cell reporter, cycloheximide protein synthesis inhibition counterscreen. 300,000 tested, 12% active. AID 2314. max response, %; in the data active means max response mostly above about 13%, no sharp cut-off; inactive means mostly below about 14%; further: read at 38.3 µM for the half of the compounds with a filed dose
# Shiga toxin inh: Shiga toxin inhibition | Vero cells, Shiga toxin protein synthesis inhibition reporter | inhibition, % at 38.7 µM | 290,000 tested, 9.2% active; in the data active means inhibition mostly above about 28%, no sharp cut-off; inactive means mostly below about 43%
# Tb PYK inh: blocks Trypanosoma brucei pyruvate kinase | TbPYK enzyme, Kinase-Glo Plus ATP luminescence, 45 min | Potency, µM (titrated, usually from 76.8 µM), usual class: inhibitors | 410,000 tested, 0.12% active; further: nearly all actives have a fitted effect of over 50% in size
#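 Readout: single end-point luminescence (Kinase-Glo Plus, 10 min). Reaction conditions were TbPYK/substrate plus 130 uM ADP, 45 min at RT, pH 7.2 TEA buffer. No-enzyme wells served as controls, and data were normalized before concentration-response fitting.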
# RE007 growth inh: less growth of the S. pombe RE007 Vpr strain. S. pombe RE007 Vpr strain, BacTiter-Glo ATP luminescence, 24 h. Potency, µM (top dose mostly 92.2 µM), usual class: inhibitors. 360,000 tested, 0.21% active. AID 651644; active means well fitted falling curve with a large enough effect; inconclusive means small, poorly fitted or top-dose-only effect; inactive means no such curve, though single readings can be large or run the other way; further: nearly all actives have a fitted effect of over 50% in size
#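 Fission yeast RE007 carrying one integrated HIV-1 vpr copy, seeded at OD 0.01 in PMG+AL medium with 23 nL pinned compound. Grown 24 h at 30 degrees; viability read by BacTiter-Glo luminescence after 5 min.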
# FBPA Giardia inh: blocks Giardia fructose-bisphosphate aldolase activity. A8B2U2. purified Giardia FBPA. Potency, µM (doses to about 59.6 µM), actives largely listed as inhibitors. 290,000 tested, 0.71% active. AID 2451; further: nearly all actives have a fitted effect of over 55% in size
# Target sequence (A8B2U2 whole entry, looked up): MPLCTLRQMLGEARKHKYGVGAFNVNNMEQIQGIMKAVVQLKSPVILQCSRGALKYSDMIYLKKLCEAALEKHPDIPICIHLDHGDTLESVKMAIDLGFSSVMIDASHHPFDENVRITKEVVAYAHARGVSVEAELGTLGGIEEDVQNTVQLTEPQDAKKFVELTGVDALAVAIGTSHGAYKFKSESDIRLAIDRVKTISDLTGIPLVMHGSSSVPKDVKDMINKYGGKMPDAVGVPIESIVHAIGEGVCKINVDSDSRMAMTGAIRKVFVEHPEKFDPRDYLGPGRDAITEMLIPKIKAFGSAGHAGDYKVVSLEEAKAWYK
#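 40 nM FBPA preincubated 10 min at RT with compound (up to 57.5 uM final), then substrate plus GAPDH/TPI/NAD/arsenate coupling and diaphorase/resazurin added. Fluorescence read after 20 min at RT, 525/598 nm.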
# LmPK inhibitor: blocks Leishmania mexicana pyruvate kinase activity. Q27686. purified LmPK, Kinase-Glo ATP luminescence, 1 h. Potency, µM (series often up to 57.5 µM), actives largely listed as inhibitors. 290,000 tested, 0.37% active. AID 1721
#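 Purified LmPK (0.1 nM) converted ADP (0.1 mM) to ATP with PEP (0.5 mM) in imidazole buffer pH 7.2 with KCl and MgCl2, 1 h at room temperature. ATP was read by Kinase-Glo luminescence; data normalized to uninhibited and no-enzyme controls.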
# A number is an active result; - = inactive; ? = inconclusive; . = no result shown; + = active, no number; [ ] = another dose, or the depositor's remark. Unless noted, the call rests on the fitted dose curve; in most records, active means well fitted curve in the direction sought with a large enough effect; inconclusive means small, poorly fitted or top-dose-only effect, or another doubt; inactive means no such curve, though single readings can be large; an effect the other way counts as inactive or inconclusive.
SMILES,Cycloheximide cs,Shiga toxin inh,Tb PYK inh,RE007 growth inh,FBPA Giardia inh,LmPK inhibitor
Cc1cc(N)n2ncc(-c3cccc(Br)c3)c2n1,41,110,-,?,-,-
CC12CN3CC(C)(CN(C1)C3c1c[nH]c3ccccc13)C2=O (stereo unspecified),-,-,-,-,-,-
COC1=C(OC)C(=O)c2ccccc2C1=O,.,.,.,.,-,.
CCc1ccc2oc(C(=O)N(Cc3ccc(N(C)C)cc3)Cc3ccco3)c(C)c2c1,.,.,-,.,.,.
O=C(N/N=C/c1ccccc1Cl)c1cccc(F)c1,77.8,96.7,-,-,-,?
c1ccc(-c2cc(-c3ccc(N4CCOCC4)cc3)nc3ccccc23)cc1,14,-,-,-,-,-
CCOC(=O)C1=C(N)OC2=C(C(=O)CC(C)(C)C2)C1c1ccc(C)s1 (stereo unspecified),26.5,89.2,-,-,-,-
Cc1ccc(S(=O)(=O)Nc2ccc(S(=O)(=O)Nc3cc(C)nc(C)n3)cc2)cc1,-,-,-,-,-,-
COc1cccc(Nc2ccc(C(=O)O)cc2N)c1,62,74,-,-,-,-
CCOc1ccc(N2CC(c3nc4ccccc4n3Cc3cccc(Cl)c3)CC2=O)cc1 (stereo unspecified),.,.,-,.,.,.
NC(N)=NC(=S)Nc1ccc(Cl)cc1,34.2,38.8,-,-,?,-
Cc1cc(N)n(-c2ccc(C)c(C)c2)n1,27.0,62.4,-,-,-,-
O=C(Nc1nc(-c2ccccc2)cs1)c1cccs1,88,123,-,?,-,-
COc1ccc(C(=O)O/N=C(\C)c2ccccc2)cc1,-,-,13µM,-,-,6.3µM
CCS(=O)(=O)N1CCc2cc(C(=O)N3CCN(c4ccccc4)CC3)ccc21,.,.,-,.,.,.
Cc1cccc(C(=O)NCc2ccco2)c1,-,.,-,-,-,-
Cc1cc(C(=O)NCCc2ccccc2)ccc1[N+](=O)[O-],54.7,54.0,-,-,-,-
CC(=O)Nc1cccc(-c2cn3ccc(C)cc3n2)c1,44,89,-,-,-,?
COc1cc(/C=C(\C#N)C(=O)Nc2cccc(C(=O)O)c2)ccc1OCc1ccc(C)cc1,26,74,-,-,-,-
c1ccc(-c2cc(N3CCOCC3)nc(-c3ccccc3)n2)cc1,-,-,-,-,-,-
COc1ccc(CCCc2nnc(SCC(=O)Nc3ccc(F)cc3)o2)cc1C,.,.,-,.,.,.
C[C@H](NC(N)=O)C(=O)Nc1ccc(OCc2ccccc2)cc1,59,-,-,-,-,-
Cc1nc(NCCc2ccccc2)sc1C(=O)O,-,41,-,-,-,-
COCCCNC(=O)c1ccc(Cn2c(=O)c3ccccc3n(CC(N)=O)c2=O)cc1,.,.,-,.,.,.
Cc1cc(C)n(CCC(=O)Nc2ccc3c(c2)OCCO3)n1,15,45,-,-,-,-
SMILES,Cycloheximide cs,Shiga toxin inh,Tb PYK inh,RE007 growth inh,FBPA Giardia inh,LmPK inhibitor
O=C(CCNS(=O)(=O)c1cccc2nsnc12)Nc1ccc(F)cc1,.,.,-,.,.,.
CCOC(=O)C1=C(C)C(c2ccccc2OC)NC(=S)N1 (stereo unspecified),-,-,-,-,-,-
Cc1ccccc1NC(=O)/C=C/c1cccs1,27.5,70.2,-,-,-,-
CCCCc1ccc(/C=C2\C(=O)c3ccccc3C(O)=C2C(=O)OCC)cc1,16,30,.,.,?,-
Cc1cccc(NC(=O)CSc2nc3c([nH]c4ccccc43)c(=O)n2-c2ccc(F)cc2)c1C,.,.,-,.,.,.
Cc1ccc(NC(=O)c2oc3ccccc3c2NC(=O)c2ccc(F)c(F)c2)cc1,.,.,-,.,.,.
Clc1cccc(CSc2nnc(-c3cccnc3)n2Cc2ccco2)c1,-,-,-,-,-,-
N#Cc1c(NC(=O)CSc2nnnn2C2CCCCC2)sc2c1CCCC2,-,-,-,-,-,-
CCCC[C@H](CN[C@@H](CNC)[C@H](C)CC)NCCC12CCC(CC1)C2,-,-,-,-,-,-
N#C/C(=C1/CCCCCN1)c1nc2ccccc2[nH]1,122,44,-,-,-,-
N#C/C(=C/c1ccc(N2CCCC2)c([N+](=O)[O-])c1)c1nc2ccccc2[nH]1,42,65,.,-[3.69 µM],-,-
CCN(CC)C(=O)C1=C(C)Nc2nc3ccccc3n2C1c1cccc(Cl)c1 (stereo unspecified),.,.,-,.,.,.
Cc1ccccc1NC(=O)C(=O)Nc1ccccc1C,23,49,-,-,-,-
CN(C)CCNC(=O)Cc1ccc(NC(=O)N2CCCCc3ccccc32)cc1,.,.,-,.,.,.
Fc1cccc(-c2csc(-c3ccno3)n2)c1,25,38,-,-,-,-
CCc1c(C)c(C#N)c2[nH]c3ccccc3n2c1=S,-,-,14µM,-,?,?
